# Data from the supplement of paper PMC3334620.
# The full ranking holds about 33,000 sequences; the median of “E-score (-0.5 to 0.5)” is about -0.012, and the highest 2% start at about 0.27. The sample as a whole holds a higher share of the highest values than the screen did.
# Target: T1, Vhr1 (UniProt P40522)
# T1 sequence: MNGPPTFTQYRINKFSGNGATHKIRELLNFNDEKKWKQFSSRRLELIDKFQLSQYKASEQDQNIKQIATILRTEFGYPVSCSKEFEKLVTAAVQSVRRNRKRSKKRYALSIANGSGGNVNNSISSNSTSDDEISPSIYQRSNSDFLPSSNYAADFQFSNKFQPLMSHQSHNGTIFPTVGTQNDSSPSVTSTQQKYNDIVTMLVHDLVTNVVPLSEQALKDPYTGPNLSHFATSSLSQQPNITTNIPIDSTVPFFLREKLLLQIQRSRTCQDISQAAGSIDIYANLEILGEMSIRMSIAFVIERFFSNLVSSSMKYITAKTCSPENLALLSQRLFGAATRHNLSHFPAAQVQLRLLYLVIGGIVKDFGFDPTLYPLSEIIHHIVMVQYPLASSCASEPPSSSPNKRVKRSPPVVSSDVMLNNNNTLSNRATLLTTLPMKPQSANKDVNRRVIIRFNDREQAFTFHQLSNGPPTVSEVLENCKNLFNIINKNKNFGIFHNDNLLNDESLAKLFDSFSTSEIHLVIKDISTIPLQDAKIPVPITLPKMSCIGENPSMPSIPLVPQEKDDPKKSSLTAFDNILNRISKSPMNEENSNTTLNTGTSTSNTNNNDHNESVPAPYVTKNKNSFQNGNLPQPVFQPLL
# Assay: PBM E-score (8-mer binding enrichment) (E-score (-0.5 to 0.5)); higher = stronger / more preferred TF binding
# Conditions: protein concentration: 200 nM; construct: GST-full length
# Experimental: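 Universal 'all 10-mer' protein binding microarrays (Agilent AMADID 015681) probed with GST-tagged S. cerevisiae TFs (full-length or DBD) made by in vitro transcription/translation (PURExpress), about 100-200 nM. Bound TF was detected with fluorescent anti-GST. Each ungapped 8-mer (which stands for itself and its reverse complement) is scored by the PBM enrichment score (E-score), a modified Wilcoxon-Mann-Whitney statistic from -0.5 to +0.5, computed with the Universal PBM Analysis Suite. Scale: above 0.35 generally sequence-specific binding.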
row,Sequence,PBM E-score
1,AAGACTCA,0.317
2,ATCTTAGG,-0.132
3,AGTCACAT,0.402
4,CCATTAGC,-0.0966
5,ATGTAGTC,0.286
6,AGTCATAG,0.407
7,CGACAATA,0.0881
8,GGGCTTCA,-0.00484
9,AGAGGTAT,0.144
10,GGCAGTAA,0.125
11,CCGGCCGG,0.282
12,AGCCCGAC,0.0296
13,GGAAACGA,0.0811
14,AGAATCAC,0.228
15,CGGCTAAC,-0.0152
16,AACTCATA,0.141
17,ACGCTAGC,-0.322
18,GTGATTGA,0.329
19,ACACTATG,0.292
20,CCGTCATC,-0.0774
21,ATTACTTG,0.164
22,AGCGCACA,0.00461
23,AGGGAGTA,0.113
24,CATGGGAC,0.02
25,CAGAGTCG,0.328

row,Sequence,PBM E-score
1,CACGGTGC,0.0709
2,ATGTAGTG,0.114
3,CCATAGGC,-0.172
4,AGAATCCT,-0.231
5,CTAAACAG,-0.00454
6,CTAGCTGA,0.0125
7,ATGCTTTG,0.0636
8,TAATCGTA,0.114
9,CCAGCATA,0.0195
10,CGCAGTCA,0.363
11,CCAGGGAG,0.09
12,ACACACGG,0.155
13,GAGTCGAC,0.294
14,CTTCTGCA,-0.194
15,AGCGCGCG,0.0844
16,AGCTGACG,-0.12
17,AGTCAACC,0.373
18,AGGGTGGA,0.0785
19,CATCATAG,0.266
20,CCGGTGGC,-0.0116
21,CAGTCAGC,0.232
22,GATTCAGA,0.305
23,ATATATAT,0.324
24,CTATATAC,0.241
25,AGTCACTG,0.384

row,Sequence,PBM E-score
1,AGGTAATC,0.104
2,CTCGACTC,0.19
3,ACTGAGCT,-0.0929
4,ACAGCCTA,0.0389
5,AATGACGC,0.00169
6,CACTACAC,0.163
7,GCTAGAAA,-0.0866
8,AGTAGTAG,0.0116
9,CCCGCGGC,0.272
10,CCGAATCA,0.288
11,CTAGTTGA,0.202
12,CAGTCGAC,0.197
13,CTTTATCA,-0.157
14,ATGATTCA,0.443
15,CTGATCGA,0.0718
16,CCGGTAGC,-0.00183
17,ACGTTATG,-0.0459
18,CGTCATGA,0.267
19,ATCATATG,0.174
20,AAAGTCGC,0.137
21,ATACTGTG,0.0981
22,CTCCAATC,0.0374
23,ACTCACTG,0.265
24,GAGGTTGA,-0.131
25,CGGAATAA,-0.0766

row,Sequence,PBM E-score
1,GCACTTGA,-0.145
2,GACATGAC,0.202
3,AGTGTGAC,0.209
4,AGAATCAT,0.323
5,CCGATCAC,0.0847
6,ATACTGTA,0.224
7,TCGAGCCA,-0.0584
8,GCAGCCGA,0.0559
9,ATTGAGAA,0.113
10,CATCAACG,0.131
11,CGGGAGAC,-0.0366
12,GATATATA,0.284
13,CGCTGTTA,-0.0856
14,GCACTGCC,-0.039
15,ATGAACCG,0.0189
16,AACTAAAT,-0.0313
17,CCCAACCA,0.275
18,AATCTAGC,-0.218
19,ATGTCTCC,0.175
20,ACCAACAG,0.046
21,CCGGAGTA,0.0674
22,GATAATCC,-0.112
23,ATGAATCC,0.0842
24,GGCGGGGA,0.409
25,CGAGTCTC,0.0296

row,Sequence,PBM E-score
1,CAGTCATC,0.419
2,ATGACTTG,0.268
3,CTTACCCA,0.104
4,AGCCATTC,-0.00524
5,CGAGTCCA,-0.0942
6,GCTCACCC,0.265
7,ACCTGCCC,0.0405
8,CTGATGGC,0.0804
9,GTCCAGCA,-0.0682
10,GAGTGTTA,0.00822
11,ATTCATCG,0.121
12,CATGGCTA,0.224
13,GCAAAATA,0.00706
14,GCAATCAC,0.159
15,AAGTCAGA,0.0614
16,CGTCTCCA,0.149
17,ATGGCTCG,0.231
18,AGATCGAC,-0.0907
19,CCGAGTAG,0.1
20,GCCCACCC,0.284
21,AATCACCC,0.38
22,ACCCACAC,0.185
23,ATGTAGCG,-0.0682
24,AAACCATA,0.0822
25,CCACTCAC,0.177

row,Sequence,PBM E-score
1,CAGATGTC,0.105
2,AGAGTCGC,0.338
3,CCAGACAC,-0.0651
4,AGAGTCTC,0.191
5,ATCTCATC,0.0646
6,AGAACCAA,-0.0911
7,ACTGCTCA,0.0795
8,CCTGTGGA,-0.166
9,ACTAGTCA,0.292
10,CACTCACG,0.238
11,GAGGAAGC,-0.151
12,CATTAGCA,-0.152
13,AAGTGTGT,0.0443
14,CCAATCAG,-0.0885
15,GAACTATA,0.222
16,AAAGCGTA,-0.183
17,ACGATTGA,0.0265
18,CAATTTTC,-0.0832
19,CCCCCACC,-0.341
20,CGACTCAG,0.428
21,AGTAATCC,0.0334
22,CAGTCGCA,0.0715
23,ACAGTTAA,0.0518
24,CCGTGGCG,0.189
25,TGCTCAAA,-0.193

row,Sequence,PBM E-score
1,CTCATGAG,0.0895
2,TCAAGCGA,-0.0594
3,GGATATGA,0.289
4,GGCCAGAA,-0.00605
5,AGTGACGG,0.00494
6,TTTATAAA,-0.0811
7,CTATGAAC,0.107
8,GAGGCAAC,-0.172
9,AAAGATGC,-0.193
10,TCAGAACA,0.00034
11,CACTGCGG,0.213
12,ACTGGCTG,0.0954
13,CCACTCGG,-0.147
14,GATAATGC,0.114
15,CGTTTTTC,-0.141
16,CTTGACTC,0.262
17,GGGAACCA,0.176
18,CGTCAACG,-0.0358
19,ATGGATCC,0.144
20,CCTCGGCA,-0.129
21,ACAAGTCA,0.174
22,ACAACCCC,-0.061
